Data reported in the supplement of paper PMC13172266.
Where a name gives a salt, the structure may show the parent alone.

Experiments:
Assay in all cases: cell proliferation relative to vehicle (% of vehicle); higher = less growth inhibition
Settings in all cases: 72 h
[1] = test system: U2932 TK216-resistant clone 2
In short: (§1)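 Parental U2932 cells (ABC-DLBCL) and two clones made resistant to an ETS-targeting agent by almost a year of repeated exposure were treated for 72 h with 348 targeted inhibitors at 500 nM or 50 nM. MTT was then applied for 4 h, the reaction was stopped with 25% SDS, and absorbance was measured on a Cytation 3. Values express proliferation as percent of proliferating cells compared with DMSO vehicle.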

[2] = test system: U2932 TK216-resistant clone 3
In short: as §1

U2932 parental = test system: U2932 parental
In short: as §1

| Structure (SMILES) | cell proliferation ([1]; 50 nM) | cell proliferation ([1]; 500 nM) | cell proliferation ([2]; 50 nM) | cell proliferation ([2]; 500 nM) | cell proliferation (U2932 parental; 50 nM) | cell proliferation (U2932 parental; 500 nM) |
| --- | --- | --- | --- | --- | --- | --- |
| O=C(Cc1ccc(-c2ccc(OCCN3CCOCC3)cc2)cn1)NCc1ccccc1 | 14.1 | 8.36 | 20.3 | 8.01 | 13.9 | 9.55 |
| Cc1nc(N)sc1-c1ccnc(Nc2ccc(N3CCOCC3)cc2)n1 | 91.2 | 103 | 99.5 | 103 | 103 | 95.8 |
| Cc1ccc(NC(=O)c2ccc(CN3CCN(C)CC3)cc2)cc1Nc1nc(-c2cccnc2)cs1 [Masitinib (AB1010)] | 95.6 | 83.5 | 100 | 86.2 | 92.5 | 92.7 |
| CCCCNc1ncc2c(-c3ccc(CN4CCN(C)CC4)cc3)cn([C@H]3CC[C@H](O)CC3)c2n1 | 95.5 | 71.1 | 92 | 65.6 | 91.3 | 62.7 |
| Clc1ccc(C2(c3ccc(-c4cn[nH]c4)cc3)CCNCC2)cc1 | 88.5 | 48.2 | 94.6 | 73.6 | 93 | 75.5 |
| Cc1csc(-c2nnc(Nc3ccc(Oc4ncccc4-c4ccnc(N)n4)cc3)c3ccccc23)c1 | 88 | 99.7 | 80.5 | 78 | 66.9 | 61.8 |
| C[C@@H](Oc1cc(-n2cnc3ccc(CN4CCN(C)CC4)cc32)sc1C(N)=O)c1ccccc1C(F)(F)F | 8.44 | 10 | 5.99 | 14.8 | 8 | 10.6 |
| CCOc1ccc(Cc2cc([C@@H]3O[C@H](CO)[C@@H](O)[C@H](O)[C@H]3O)ccc2Cl)cc1 [Dapagliflozin] | 103 | 103 | 101 | 107 | 103 | 96.2 |
| FC(F)(F)c1ccc(/C=C/c2nc(COc3ccc(CCCCn4ccnn4)cc3)co2)cc1 [Mubritinib (TAK 165)] | 90.7 | 61 | 80.9 | 63.5 | 85.6 | 57.4 |
| COc1ccc2c(Oc3ccc(NC(=O)c4c(C)n(CC(C)(C)O)n(-c5ccccc5)c4=O)nc3)ccnc2c1 | 102 | 103 | 95.4 | 97.4 | 103 | 97 |
| Cc1ccc([C@@H]2O[C@H](CO)[C@@H](O)[C@H](O)[C@H]2O)cc1Cc1ccc(-c2ccc(F)cc2)s1 [Canagliflozin] | 93.3 | 102 | 104 | 104 | 91.9 | 87.9 |
| C[C@H]1c2cccc(O)c2C(=O)C2=C(O)[C@]3(O)C(=O)C(C(N)=O)=C(O)[C@@H](N(C)C)[C@@H]3[C@@H](O)[C@@H]21 [Doxycycline Hyclate] | 104 | 105 | 102 | 102 | 106 | 105 |
| C[C@@H](N)[C@H]1CC[C@H](C(=O)Nc2ccncc2)CC1 | 98.8 | 102 | 100 | 103 | 94.8 | 97.7 |
| NC(=O)NO [Hydroxyurea] | 103 | 94.7 | 102 | 103 | 92.2 | 97.8 |
| Nc1cccc2c1C(=O)N(C1CCC(=O)NC1=O)C2=O (stereo not given) [Pomalidomide] | 95.8 | 94.7 | 91 | 84.7 | 93.2 | 84.3 |
| CS(=O)(=O)c1cccc(CNc2nc(Nc3ccc4c(c3)CCC(=O)N4)ncc2C(F)(F)F)c1 | 110 | 101 | 103 | 98.3 | 90.5 | 82.6 |
| Oc1c2ccccc2c2c3c(cccc13)N=N2 | 101 | 113 | 105 | 104 | 103 | 101 |
| Cc1cc(CS(=O)(=O)c2ccccc2)cc(OCc2ccc(CN3CCC[C@@H]3CO)cc2)c1 | 105 | 90.6 | 106 | 97.9 | 97.2 | 107 |

| Structure (SMILES) | cell proliferation ([1]; 50 nM) | cell proliferation ([1]; 500 nM) | cell proliferation ([2]; 50 nM) | cell proliferation ([2]; 500 nM) | cell proliferation (U2932 parental; 50 nM) | cell proliferation (U2932 parental; 500 nM) |
| --- | --- | --- | --- | --- | --- | --- |
| COC(=O)c1ccc2c(c1)NC(=O)/C2=C(\Nc1ccc(N(C)C(=O)CN2CCN(C)CC2)cc1)c1ccccc1 [Nintedanib (BIBF 1120)] | 105 | 94.8 | 93.4 | 81.7 | 102 | 96.6 |
| C=C1/C(=C\C=C2/CCC[C@]3(C)[C@@H]([C@H](C)/C=C/[C@H](C)C(C)C)CC[C@@H]23)C[C@@H](O)C[C@@H]1O [Doxercalciferol] | 104 | 92.2 | 101 | 103 | 105 | 98.5 |
| Cc1nc(Nc2ncc(C(=O)Nc3c(C)cccc3Cl)s2)cc(N2CCN(CCO)CC2)n1 [Dasatinib] | 74.2 | 63.7 | 66.1 | 52.4 | 75 | 60.9 |
| C[C@@H]1CC(=O)c2c(ccc3c2C(=O)c2cccc(O)c2C3=O)C1 | 102 | 98.5 | 104 | 92.5 | 87.5 | 97 |
| O=C(c1cc(Cc2n[nH]c(=O)c3ccccc23)ccc1F)N1CCN(C(=O)C2CC2)CC1 | 103 | 99.3 | 103 | 103 | 99.6 | 94.9 |
| COCC[n+]1c2c(n(Cc3cnccn3)c1C)C(=O)c1ccccc1C2=O [YM155 (Sepantronium Bromide)] | -0.426 | -1.48 | -1.12 | -4.35 | 0.598 | -3.81 |
| COc1cc(Nc2ncc(F)c(Nc3ccc4c(n3)N(COP(=O)(O)O)C(=O)C(C)(C)O4)n2)cc(OC)c1OC [Fostamatinib (R788)] | 96.7 | 92.8 | 97.2 | 95 | 96.7 | 93.6 |
| NC(=O)c1ncn([C@@H]2O[C@H](CO)[C@@H](O)[C@H]2O)c1N [Acadesine] | 88.9 | 94.5 | 98.7 | 98.1 | 102 | 98.4 |
| COc1ccc(F)c(F)c1C(=O)c1cnc(NC2CCN(S(C)(=O)=O)CC2)nc1N | 92 | 53.5 | 89.4 | 66.7 | 90.5 | 63.3 |
| C[C@H](NC(=O)/C(C#N)=C/c1cccc(Br)n1)c1ccccc1 | 108 | 111 | 109 | 102 | 105 | 102 |
| CS(=O)(=O)c1ccc(C(=O)Nc2ccc(Cl)c(-c3ccccn3)c2)c(Cl)c1 [Vismodegib (GDC-0449)] | 106 | 108 | 108 | 113 | 98.2 | 103 |
| Cc1[nH]nc2ccc(-c3cncc(OC[C@@H](N)Cc4ccccc4)c3)cc12 | 95.6 | 41.7 | 99.4 | 40.6 | 93.5 | 31.7 |
| O=C(NCCCNc1nc(Nc2cccc(NC(=O)N3CCCC3)c2)ncc1I)c1cccs1 | 98.5 | 98.8 | 99.5 | 95.7 | 97.2 | 92.1 |
| COc1cc2ncnc(Nc3ccc(O)c(Br)c3)c2cc1OC | 106 | 111 | 96.2 | 105 | 98.3 | 101 |
| CCN(CC)CCCC(C)Nc1ccnc2cc(Cl)ccc12 (stereo not given) [Chloroquine Phosphate] | 98.7 | 104 | 116 | 111 | 94.1 | 99.2 |
| CN(C)CCOc1ccc(/C(=C(/CCCl)c2ccccc2)c2ccccc2)cc1 [Toremifene Citrate] | 102 | 84.4 | 101 | 75.1 | 101 | 88.8 |
| CC(C)(C(=O)NCC(F)(F)C(F)(F)F)C(=O)N[C@@H]1C(=O)Nc2ccccc2-c2ccccc21 | 105 | 109 | 105 | 100 | 98.7 | 86.5 |
